From PubChem BioAssay (Tox21)
Results filed as inconclusive are left out. Active and inactive are the calls of the source. Unless noted, calls come from the whole dose curve; as a rule, active = well fitted curve in the direction sought with a large enough effect in the repeat runs; inconclusive = weak or mixed curves; inactive = no such curve, though single readings can be large; an effect the other way counts as inactive or inconclusive.

Experiments:
[1] = qHTS assay to identify small molecule antagonists of the glucocorticoid receptor (GR) signaling pathway - cell viability counter screen (AID 720693); note: nearly all actives have a fitted effect of over 55% in size
[2] = qHTS assay for identifying genotoxic compounds that show differential cytotoxicity against isogenic chicken DT40 cell lines with known DNA damage response pathways - wild type cell line (AID 743012); note: nearly all actives have a fitted effect of over 60% in size
Method in brief: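 300 wt DT40 cells/well; cpd (DMSO) pintool-transferred after ~0.5 h at 37 C/5% CO2; 40 h incubation; CellTiter-Glo added, 30 min RT; luminescence read.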

[3] = qHTS assay for identifying genotoxic compounds that show differential cytotoxicity against isogenic chicken DT40 cell lines with known DNA damage response pathways - Rev3 mutant cell line (AID 743014); note: nearly all actives have a fitted effect of over 55% in size
[4] = qHTS assay for identifying genotoxic compounds that show differential cytotoxicity against isogenic chicken DT40 cell lines with known DNA damage response pathways - Rad54/Ku70 mutant cell line (AID 743015); note: nearly all actives have a fitted effect of over 60% in size
[5] = qHTS assay to identify small molecule antagonists of the androgen receptor (AR) signaling pathway - cell viability counter screen (AID 743033; note: nearly all actives have a fitted effect of over 45% in size)
[6] = molecular target: Androgen receptor (Homo sapiens) (UniProt P10275); test: qHTS assay to identify small molecule antagonists of the androgen receptor (AR) signaling pathway (AID 743035; active = well fitted inhibition curve with a large enough effect in the signal ratio in the repeat runs, not every such curve was filed as active; the % refers to the signal ratio)
Method in brief: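 In this cell-based reporter screen, compounds were tested in concentration series against R1881-activated HEK293 cells expressing beta-lactamase under UAS control; after 16 h at 37C, FRET substrate was added and fluorescence read 2 h later.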

[7] = molecular target: Androgen receptor (Homo sapiens) (UniProt P10275); test: qHTS assay to identify small molecule agonists of the androgen receptor (AR) signaling pathway (AID 743036; active = well fitted activation curve with a large enough effect in the signal ratio in the repeat runs, with a control signal flat, not every such curve was filed as active; the % refers to the signal ratio)
Method in brief: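 Following a 4 h settling period, AR-UAS-bla HEK293 cells were dosed with compounds for 16 h at 37C. A 2 h room-temperature incubation with LiveBLAzer B/G FRET substrate preceded the fluorescence measurement.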

[8] = molecular target: Androgen receptor (Homo sapiens) (UniProt P10275); test: qHTS assay to identify small molecule agonists of the androgen receptor (AR) signaling pathway using the MDA cell line (AID 743040; note: nearly all actives have a fitted effect of over 20% in size)
Method in brief: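 Testing was done with the MDA-kb2 AR-luc line, a human breast carcinoma stably transfected with MMTV-luciferase containing AR and GR response elements. Cells were exposed 16 h at 37C before ONE-Glo luminescence detection.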

[9] = qHTS assay to identify small molecule antagonists of the androgen receptor (AR) signaling pathway using the MDA cell line - cell viability counter screen (AID 743041; note: nearly all actives have a fitted effect of over 45% in size)
Method in brief: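 Compound exposure lasted 16 h at 37C in MDA-kb2 AR-luc cells stimulated with R1881. Protease-based CellTiter-Fluor reagent was applied for the final 30 min and fluorescence measured.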

[10] = molecular target: Androgen receptor (Homo sapiens) (UniProt P10275); test: qHTS assay to identify small molecule antagonists of the androgen receptor (AR) signaling pathway using the MDA cell line (AID 743042; note: nearly all actives have a fitted effect of over 55% in size)
Method in brief: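 MDA-kb2 breast carcinoma cells carrying MMTV-luciferase (AR/GR responsive) were co-treated with compounds and the agonist R1881 for 16 h at 37C. Inhibition read as ONE-Glo luminescence; CellTiter-Fluor fluorescence measured in parallel for cytotoxicity.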
% is set by controls: 0 for no effect and ±100 for the full control effect.

Androgen receptor (Homo sapiens), sequence (P10275 whole entry, looked up): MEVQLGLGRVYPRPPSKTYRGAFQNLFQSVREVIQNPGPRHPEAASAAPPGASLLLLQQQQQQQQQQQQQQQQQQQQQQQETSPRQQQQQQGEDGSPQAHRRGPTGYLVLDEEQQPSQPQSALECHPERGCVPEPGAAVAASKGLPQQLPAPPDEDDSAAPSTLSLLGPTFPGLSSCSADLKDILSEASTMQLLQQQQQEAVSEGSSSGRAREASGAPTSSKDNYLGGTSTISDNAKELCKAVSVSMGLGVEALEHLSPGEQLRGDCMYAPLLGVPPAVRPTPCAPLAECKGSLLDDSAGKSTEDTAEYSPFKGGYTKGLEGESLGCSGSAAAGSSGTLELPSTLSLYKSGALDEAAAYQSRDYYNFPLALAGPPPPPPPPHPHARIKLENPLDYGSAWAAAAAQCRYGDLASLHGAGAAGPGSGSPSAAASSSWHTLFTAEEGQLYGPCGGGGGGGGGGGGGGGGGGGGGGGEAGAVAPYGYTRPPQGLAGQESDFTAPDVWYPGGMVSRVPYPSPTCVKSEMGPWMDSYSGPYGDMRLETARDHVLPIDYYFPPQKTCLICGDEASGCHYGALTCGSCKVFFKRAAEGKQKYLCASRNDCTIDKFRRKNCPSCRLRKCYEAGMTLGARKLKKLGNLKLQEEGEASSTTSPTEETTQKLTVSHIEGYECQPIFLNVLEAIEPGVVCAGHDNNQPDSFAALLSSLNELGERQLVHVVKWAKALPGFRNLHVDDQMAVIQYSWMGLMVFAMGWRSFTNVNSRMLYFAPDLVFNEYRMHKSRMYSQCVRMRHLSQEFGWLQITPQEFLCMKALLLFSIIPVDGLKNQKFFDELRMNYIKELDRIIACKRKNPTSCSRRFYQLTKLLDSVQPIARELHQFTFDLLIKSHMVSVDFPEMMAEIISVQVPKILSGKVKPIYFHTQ

CCCSSCCC
inactive: outcome [1] | Potency [2] | Potency [3] | Potency [4] | outcome [5]

CN(C)CCCCl
inactive: outcome [1] | Potency [2] | Potency [3] | Potency [4] | outcome [5]

CC1(C)[C@H]2CC[C@](C)(C2)[C@H]1O
inactive: outcome [1] | Potency [2] | Potency [3] | Potency [4]

OC[C@@H](O)C(O)[C@@H](O)CO (stereo partly drawn)
inactive: outcome [1] | Potency [2] | Potency [3] | Potency [4] | outcome [5]

OCC1CCC(CO)CC1 (stereo not drawn)
inactive: outcome [1] | Potency [2] | Potency [3] | Potency [4] | outcome [5] | outcome [6] | outcome [7] | Potency [8] | Potency [9] | outcome [10]

CN(C)CCN(C)CCO
inactive: outcome [1] | Potency [2] | Potency [3] | Potency [4] | outcome [5] | Potency [9]

C/C(CC(C)C)=N\O
inactive: outcome [1] | Potency [2] | Potency [3] | Potency [4] | outcome [5] | Potency [9]

Cc1ccc(C(=O)O)cc1[N+](=O)[O-]
inactive: outcome [1] | Potency [2] | Potency [3] | Potency [4] | outcome [5] | outcome [6] | Potency [8] | Potency [9] | outcome [10]

CC(C)CCOC(=O)c1ccccc1
inactive: outcome [1] | Potency [2] | Potency [3] | Potency [4] | outcome [5] | Potency [9]

C/C=C(\C)C(=O)OCCc1ccccc1
inactive: outcome [1] | Potency [2] | Potency [3] | Potency [4] | outcome [5] | Potency [9]

O=C1c2ccccc2C(=O)c2cc(Cl)ccc21
inactive: viability change, negative = cytotoxic [1] -1.8% [at 7.04 µM] | activity change, negative = cytotoxicity [2] 8.37% [at 8.52 µM] | activity, negative = cytotoxicity [3] 3.55% [at 8.53 µM] | activity change, negative = cytotoxicity [4] 2.51% [at 8.55 µM] | activity change, negative = cytotoxicity [5] 5.05% [at 7.04 µM] | viability change, negative = cytotoxic [9] -1.61% [at 8.47 µM]

CC(C)OC(=O)CCC(=O)OC(C)C
inactive: outcome [1] | Potency [2] | Potency [3] | Potency [4] | outcome [5] | Potency [9]

CN(C)CC/C=C1/c2ccccc2COc2ccc(CC(=O)O)cc21
inactive: outcome [1] | Potency [2] | Potency [3] | Potency [4] | outcome [5] | Potency [9]

CCC(=O)CC
inactive: outcome [1] | Potency [2] | Potency [3] | Potency [4] | outcome [5] | Potency [9]

O=C(O)c1cc2ccccc2nc1C(=O)O
inactive: outcome [1] | Potency [2] | Potency [3] | Potency [4] | outcome [5] | Potency [9]

CC1(C)CC(OC(=O)CCCCCCCCC(=O)OC2CC(C)(C)NC(C)(C)C2)CC(C)(C)N1
inactive: outcome [1] | Potency [2] | Potency [3] | Potency [4] | outcome [5] | Potency [9]

CCOCCOCC
inactive: outcome [1] | Potency [2] | Potency [3] | Potency [4] | outcome [5] | Potency [9]

C[Si]1(C)O[Si](C)(C)O[Si](C)(C)O[Si](C)(C)O[Si](C)(C)O1
inactive: outcome [1] | Potency [2] | Potency [3] | Potency [4] | outcome [5] | Potency [9]

Cc1ccc(C(C)NC(=O)[C@@H](NC(=O)OC(C)C)C(C)C)cc1 (stereo partly drawn)
inactive: outcome [1] | Potency [2] | Potency [3] | Potency [4] | outcome [5] | Potency [9]

CC(C)(CO)C(O)C(=O)NCCCO (stereo not drawn)
inactive: outcome [1] | Potency [2] | Potency [3] | Potency [4] | outcome [5] | Potency [9]

CCc1occc(=O)c1O
inactive: outcome [1] | Potency [2] | Potency [3] | Potency [4] | outcome [5] | Potency [9]

COC(=O)c1cc(Cl)cc(Cl)c1
inactive: outcome [1] | Potency [2] | Potency [3] | Potency [4] | outcome [5] | outcome [6] | Potency [8] | Potency [9] | outcome [10]

CCCCOCC(C)O (stereo not drawn)
inactive: outcome [1] | Potency [2] | Potency [3] | Potency [4] | outcome [5] | Potency [9]

Cc1cc(-c2ccccc2)nnc1NCCN1CCOCC1
inactive: outcome [1] | Potency [2] | Potency [3] | Potency [4] | outcome [5] | Potency [9]

CO[C@@]1(NC(=O)Cc2cccs2)C(=O)N2C(C(=O)O)=C(COC(N)=O)CS[C@@H]21
inactive: outcome [1] | Potency [2] | Potency [3] | Potency [4] | outcome [5] | Potency [9]

OC1OCCOC1O (stereo not drawn)
inactive: outcome [1] | Potency [2] | Potency [3] | Potency [4] | outcome [5] | Potency [9]

OC[C@H]1O[C@@H](O[C@@H]2[C@@H](CO)O[C@](O)(CO)[C@H]2O)[C@H](O)[C@@H](O)[C@H]1O
inactive: outcome [1] | Potency [2] | Potency [3] | Potency [4] | outcome [5] | outcome [7] | Potency [8] | Potency [9] | outcome [10]

c1ccc2c(CC3=NCCN3)cccc2c1
inactive: outcome [1] | Potency [2] | Potency [3] | Potency [4] | outcome [5] | Potency [9]

Nc1nnnn1-c1ccccc1
inactive: outcome [1] | Potency [2] | Potency [3] | Potency [4] | outcome [5] | Potency [9]

CCCc1ccc(O)cc1
inactive: outcome [1] | Potency [2] | Potency [3] | Potency [4] | outcome [5] | Potency [9]
